Values quoted from earlier work as cited in PubChem BioAssay AID977611.
In all, about 3,900 compounds went through this assay and about 3,900 (100%) were called active. The limit is not given here; nearly all actives have Kd up to about 4200 µM. The set was probably picked from earlier hits. This is one part of the list. Where a SMILES comes first, the peptide text is derived from it. Non-standard residues stand in square brackets, D forms with d. Square brackets hold non-standard residues; d marks the D form. Residues, ends and D or L forms follow the SMILES beside them. Peptide text beside a SMILES is read from it. [ ]: non-standard residue; d: D form. Orn(CH(NH2)2) = NC(N)NCCC[C@H](N)C(=O)O

Assay: PubChem AID 977611
Conditions: PDB protein-ligand complexes, literature Kd

For `CC(=O)NCC(=O)N[C@@H](CO)C(=O)N[C@@H](C)C(=O)N[C@@H](CCCNC(N)N)C(=O)N[C@@H](C)C(=O)N[C@@H](CCC(=O)O)C(=O)N[C@H](C(=O)N[C@@H](Cc1cnc[nH]1)C(=O)N[C@@H](CC(C)C)C(=O)O)C(C)C` (Ac-GSA[Orn(CH(NH2)2)]AEVHL-OH), the Kd (protein: WD repeat-containing protein 5, PDB entry 3eg6) is listed as 1.7 µM (active).
In the case of `CC(C)[C@H](NC(=O)[C@H](CCC(=O)O)NC(=O)[C@H](C)NC(=O)[C@H](CCCNC(N)N)NC(=O)[C@H](C)N)C(=O)N[C@@H](Cc1cnc[nH]1)C(=O)O` (H-A[Orn(CH(NH2)2)]AEVH-OH), the Kd (protein: WD repeat-containing protein 5, PDB entry 3emh) is given as 0.14 µM (active).
In the case of `CC[C@H](C)[C@H](NC(=O)[C@H](CCC(=O)O)NC(=O)[C@H](C)NC(=O)[C@H](CCC(N)=O)NC(=O)[C@H](CO)NC(=O)[C@H](CC(C)C)NC(=O)[C@@H](NC(=O)[C@@H](N)CO)[C@@H](C)CC)C(=O)N[C@@H](CC(=O)O)C(=O)N[C@@H](C)C(=O)N[C@@H](CC(C)C)C(=O)N[C@@H](CC(C)C)C(=O)N[C@@H](CC(N)=O)C(=O)O` (H-SILSQAEIDALLN-OH), the Kd (protein: double mutant Chemotaxis protein cheYD13K Y106W, PDB entry 1u8t) is given as 55 µM (active).
For H-SEAAASTAVVIA-OH, the Kd (protein: human antithrombin, PDB entry 1br8) is listed as 18 µM (active).
For `CC[C@H](C)[C@H](NC(=O)[C@H](CC(C)C)NC(=O)[C@H](CCCCN)NC(=O)[C@H](CCC(N)=O)NC(=O)[C@@H](N)CCC(=O)O)C(=O)N[C@@H](CO)C(=O)N[C@@H](CCC(=O)O)C(=O)N[C@@H](CCC(=O)O)C(=O)N[C@@H](CC(=O)O)C(=O)N[C@@H](CC(C)C)C(=O)N[C@@H](CC(N)=O)C(=O)O` (H-EQKLISEEDLN-OH), the Kd (protein: Monoclonal anti-c-myc antibody 9E10, PDB entry 2or9) is given as 0.5 µM (active).
In the case of `Cn1c(CNc2ccc(C(=N)N)cc2)nc2cc(C(=O)N(CCC(=O)O)c3ccccn3)ccc21`, the Kd (protein: humanized anti dabigatran Fab, PDB entry 4jn2) is given as 2.1e-06 µM (active).
In the case of `CCC1=CNN2C(NCc3ccc[n+]([O-])c3)CC(N3CCCC[C@H]3CCO)NC12` (some centres not stated), the Kd (protein: Bromodomain testis-specific protein, PDB entry 4kcx) is given as 37 µM (active).
In the case of `CCCCCCCC(=O)O[C@@H]1[C@@H](OC(=O)[C@@H](C)CC)[C@@H](C)[C@H]2[C@H]1[C@@](C)(OC(C)=O)C[C@H](O[C@@H](O)CCC)[C@@]1(O[C@H](O)CCC)[C@H]2O[C@@H](O)[C@@]1(C)O`, the Kd (protein: SERCA1a, PDB entry 4j2t) is listed as 0.011 µM (active).
For `CC(C)C[C@H](NC(=O)CNC(=O)[C@H](CC(C)C)NC(=O)[C@@H](NC(=O)[C@H](CC(C)C)NC(=O)[C@H](CCC(N)=O)NC(=O)[C@@H](N)CCCNC(N)N)C(C)C)C(=O)O` (HELM PEPTIDE1{[NC(N)NCCC[C@H](N)C(=O)[*:2]].Q.L.V.L.G.L}$$$$V2.0), the Kd (protein: DNA polymerase III, PDB entry 1ok7) is given as 1.2 µM (active).
In the case of `CC[C@H](C)[C@H](NC(=O)[C@H](CCSC)NC(=O)CNC(=O)[C@H](CCCNC(N)N)NC(=O)[C@@H](N)CCC(N)=O)C(=O)O` (H-Q[Orn(CH(NH2)2)]GMI-OH), the Kd (protein: Response regulator aspartate phosphatase F, PDB entry 4i9c) is listed as 3.1 µM (active).
In the case of `CC[C@H](C)[C@H](NC(=O)[C@H](CC(=O)O)NC(=O)[C@H](CCC(=O)O)NC(=O)[C@H](CC(C)C)NC(=O)CNC(=O)[C@H](C)NC(=O)[C@H](C)N)C(=O)N[C@H](C(=O)N[C@@H](CCCNC(N)N)C(=O)N[C@@H](CCCCN)C(=O)N[C@@H](C)C(=O)N[C@@H](CC(C)C)C(=O)N[C@@H](CCSC)C(=O)NCC(=O)N[C@H](C=O)CO)[C@@H](C)CC` (H-AAGLEDII[Orn(CH(NH2)2)]KALMGS-aldehyde), the Kd (protein: Glucocorticoid receptor, PDB entry 3h52) is given as 14 µM (active).
In the case of `CSCC[C@H](NC(=O)[C@H](CC(C)C)NC(=O)[C@H](C)NC(=O)[C@@H](NC(=O)[C@H](CC(N)=O)NC(=O)[C@H](CO)NC(=O)CNC(=O)[C@H](CCCNC(N)N)NC(=O)[C@H](CCCNC(N)N)NC(=O)[C@H](CCC(=O)O)NC(=O)[C@H](CCC(N)=O)NC(=O)[C@H](CC(C)C)NC(=O)[C@@H](N)CCCNC(N)N)C(C)C)C(=O)N[C@@H](CC(C)C)C(=O)N[C@@H](CC(=O)O)C(=O)N[C@@H](CS)C(=O)O` (H-[Orn(CH(NH2)2)]LQE[Orn(CH(NH2)2)][Orn(CH(NH2)2)]GSNVALMLDC-OH), the Kd (protein: Mitogen-activated protein kinase 1, PDB entry 2gph) is given as 5 µM (active).
In the case of `CC[C@H](C)[C@H](NC(=O)[C@@H](N)CCCNC(N)N)C(=O)N[C@@H](CO)C(=O)N[C@@H](C)C(=O)N[C@@H](CC(=O)O)C(=O)N[C@@H](C)C(=O)N[C@@H](CCSC)C(=O)N[C@@H](CCSC)C(=O)N[C@@H](CCC(N)=O)C(=O)N[C@@H](C)C(=O)N[C@@H](CC(C)C)C(=O)N[C@@H](CC(C)C)C(=O)NCC(=O)N[C@@H](C)C(=O)N[C@@H](CCCNC(N)N)C(=O)N[C@@H](C)C(=O)N[C@@H](CCCCN)C(=O)O` (H-[Orn(CH(NH2)2)]ISADAMMQALLGA[Orn(CH(NH2)2)]AK-OH), the Kd (protein: Regulatory Domain of Human Cardiac Troponin C and Ca2+, PDB entry 2krd) is given as 2000 µM (active) and the Kd (protein: human Cardiac Troponin-C(cNTnCCa2+), PDB entry 1mxl) is given as 154 µM (active).
For `CSCC[C@H](NC(=O)CNC(=O)[C@H](C)NC(=O)[C@@H](N)CCC(=O)O)C(=O)N[C@H](C(=O)N[C@@H](CC(C)C)C(=O)NCC(=O)N[C@@H](C)C(=O)N[C@@H](CCCNC(N)N)C(=O)N[C@@H](CCCCN)C(=O)N[C@@H](CC(C)C)C(=O)N[C@@H](CCCCN)C(=O)N[C@@H](CCCCN)C(=O)N[C@@H](CC(C)C)C(=O)NCC(=O)O)[C@@H](C)O` (H-EAGMTLGA[Orn(CH(NH2)2)]KLKKLG-OH), the Kd (protein: Importin subunit alpha-2, PDB entry 3btr) is listed as 5 µM (active).
For `CC[C@H](C)[C@H](NC(=O)[C@H](CCC(=O)O)NC(=O)[C@H](CCC(=O)O)NC(=O)[C@@H](N)CC(=O)O)C(=O)N[C@@H](CCC(=O)O)C(=O)N[C@@H](CCCNC(N)N)C(=O)N[C@@H](CCC(N)=O)C(=O)N[C@@H](CC(C)C)C(=O)N[C@@H](CCCCN)C(=O)N[C@@H](C)C(=O)N[C@@H](CC(C)C)C(=O)NCC(=O)N[C@H](C(=O)N[C@@H](CC(=O)O)C(=O)O)C(C)C` (H-DEEIE[Orn(CH(NH2)2)]QLKALGVD-OH), the Kd (protein: Vacuolar protein sorting-associating protein 4B, PDB entry 2jqk) is listed as 402 µM (active).
For `CC[C@H](C)[C@H](NC(=O)[C@H](C)NC(=O)[C@H](CC(C)C)NC(=O)[C@H](CCC(N)=O)NC(=O)[C@H](CCCNC(N)N)NC(=O)CNC(=O)[C@@H](NC(=O)[C@H](CCC(N)=O)NC(=O)CN)C(C)C)C(=O)N[C@H](C(=O)NCC(=O)N[C@@H](CC(=O)O)C(=O)N[C@@H](CC(=O)O)C(=O)N[C@H](C(=O)N[C@@H](CC(N)=O)C(=O)N[C@@H](CCCNC(N)N)C(=O)O)[C@@H](C)CC)[C@@H](C)CC`, the Kd (protein: BCL-XL, PDB entry 1bxl) is listed as 0.34 µM (active).
